Experimental data published in PubChem BioAssay AID1508622 (National Center for Advancing Translational Sciences (NCATS), 2021).
Calls of active or inactive are those of the source. Calls come from the whole dose curve; as a rule, active = well fitted activation curve with a large enough effect; inconclusive = small, poorly fitted or top-dose-only effect; inactive = no such curve, though single readings can be large or run the other way.

assay: Confirmatory qHTS for Identification of Small Molecule Activators of Huntingtin-Antisense Promoter Activity; conditions: HEK293 HTT-AS promoter firefly luciferase reporter, 24 h; series mostly up to 57.5 µM; activity change, positive = activation: at the top concentration
Summary of the method: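 Plated reporter HEK293 cells (24 h) received library compounds at up to 57.5 uM final or 50 uM PTC124, incubated 24 h at 37C; firefly luciferase luminescence was then recorded with Dual-Glo reagent.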
Potency is the fitted concentration of half-maximal effect.

Activity change, positive = activation, inactive:
COc1ccccc1N1CCN(S(=O)(=O)c2ccc(F)c(C(=O)Nc3ccc(Cl)cc3C(F)(F)F)c2)CC1 -27%, Cc1ccccc1C(=O)NCc1ccc2c(c1)CCN2C(=O)c1ccccc1 -51%, COc1ccc(NC(=O)CSc2nc(-c3ccco3)cc(C(F)(F)F)n2)cc1OC -81.3%, Cc1ccc(CNC(=O)c2c(Nc3c(C)cccc3C)sc(C(=O)c3ccccc3)c2N)cc1 -71%, Cc1ccc(C)c(N2CCN(S(=O)(=O)c3cc(C(=O)Nc4ccccc4C(F)(F)F)ccc3F)CC2)c1 -30.8%, Cc1nc(N2CCCC2)ncc1C(=O)Nc1ccc(OC(F)(F)F)cc1 -33.4%, CCOc1ccc(NC(=O)c2c(Nc3ccccc3C)sc(C(=O)c3ccc(Cl)cc3)c2N)cc1 -30.3%, CCc1ccc(-n2c(SCC(=O)NC(C)CC)nc3n[nH]c(C)c3c2=N)cc1 (centres undefined) -9.19%, CCc1ccc(OCC2c3cc(OC)c(OC)cc3CCN2C(=O)COc2ccccc2)cc1 (centres undefined) -22.3%, Cc1ccc(NC(=O)c2c(NC(=O)C(F)(F)F)sc3c2CCCCC3)cc1 -93.8%, COc1cc2ccccc2cc1C(=O)N1CCN(c2nc3ccc(F)cc3s2)CC1 -89.3%, O=C(CN(c1cccc(C(F)(F)F)c1)S(=O)(=O)c1ccccc1)Nc1cccc(Cl)c1 -90.3%, Cc1ccc(NC(=O)C2CCN(S(=O)(=O)c3ccc4[nH]c5c(c4c3)CCCCC5)CC2)cc1 -23.1%, CC(=O)N1CCCc2cc(S(=O)(=O)N(C)CC(=O)Nc3cccc(Cl)c3C)ccc21 -37.9%, CCc1ccc(NC(=O)Nc2cn(C)c(=O)c3ccccc23)cc1 -34.6%, CCC1CCCCN1C(=O)CSc1nc(-c2ccc(OC)c(OC)c2)cc(C(F)(F)F)n1 (centres undefined) -30.3%, COc1ccc(C(=O)NCCSc2c(C)[nH]c3ccccc23)cc1 -24%, CC(C)c1ccc(NC(=O)c2ccc(F)c(S(=O)(=O)N3CCc4ccccc4C3)c2)cc1 -28.5%, CCOC(=O)C1CCC(CN(Cc2ccc(Cl)cc2)S(=O)(=O)c2cc(Cl)cc(Cl)c2)CC1 (centres undefined) -93.1%, CCOC(=O)c1oc2c(c1C)-c1nn(Cc3ccc(Cl)cc3)cc1CC2 -14.9%, CCOC(=O)c1cc(C)n(CC2CCC(C(=O)Nc3ccc(Cl)cc3)CC2)c1C (centres undefined) -95.2%, CCCCOc1ccc(CNC(=O)c2ccc(NC(=O)N3CCSc4ncccc43)cc2)cc1 -24.2%, CCc1cccc2sc(N3CCN(C(=O)c4cc5ccccc5cc4OC)CC3)nc12 -25.8%, CN1C(=O)c2ccccc2Sc2ccc(NC(=O)NCc3ccc(Cl)cc3)cc21 -93.9%, O=C(NCCc1nc2ccccc2n1CCCOc1ccc(Cl)cc1)C1CCCCC1 -46%, Cc1ccc(-c2c(C)n3c4c(=O)n(C)c(=O)n(C)c4nc3n2CCO)cc1 -61.8%, COc1ccccc1NC(=O)c1ccc(-c2nc(COc3ccc(C)cc3)c(C)o2)cc1 -54.7%, Cc1cc(C)cc(N2C(=O)CSC23C(=O)N(Cc2c(F)cccc2Cl)c2ccccc23)c1 (centres undefined) -34.4%, Cc1c(Cl)cccc1-n1ncc(C(=O)Nc2ccc(F)cc2F)c1C1CCN(C(=O)OC(C)(C)C)CC1 -27.8%, CCOc1ccccc1C(=O)Nc1ccc(-n2nncc2-c2ccccc2)cc1 -10.4%, COc1ccc(NC(=O)Cn2nc(-c3ccncc3)ccc2=O)cc1Cl -6.93%, CCCCN(CC)C(=O)C1CCC(CNS(=O)(=O)c2cccc3nsnc23)CC1 (centres undefined) -35.2%, CC(C)C1C(=O)Nc2ccc(S(=O)(=O)NCc3ccc(Cl)cc3)cc21 (centres undefined) -66.1%, CCC(C(=O)NCCc1ccc(SC)cc1)n1nc(C)c2c(C)n(-c3ccc(C)cc3)nc2c1=O (centres undefined) -93.4%, Cc1cc(NC(=O)NCc2ccc3c(c2)CCN3C(=O)c2ccccc2)ccc1Br -79.8%, Cc1ccc(CCNC(=O)C2CCN(c3nnc(-n4cccc4CNc4ccc(C)cc4)s3)CC2)cc1 -36.5%, CCN(CC)S(=O)(=O)c1ccc(C(=O)NCCSc2c(-c3ccc(OC)cc3)[nH]c3ccccc23)cc1 -9.42%

Potency, active:
Cc1ccc(-n2ncc3c(N(C)Cc4ccccc4)ncnc32)cc1 0.213 µM, CCS(=O)(=O)N1CC(CC#N)(n2cc(-c3ncnc4[nH]ccc34)cn2)C1 30.1 µM
